From PubChem BioAssay (NCATS)
Results filed as inconclusive are left out. The source made the active and inactive calls. Calls follow the shape of the dose curve; as a rule, active = well fitted cell-killing curve with a large enough effect; inconclusive = small, poorly fitted or top-dose-only effect, or effect the other way; inactive = no such curve, though single readings can be large or run the other way.

experiment: Quantitative High-Throughput drug screen in 47 multiple myeloma cell lines against the NCATS MIPE library collection: KMS34_JCRB cell viability assay (AID 1918985); settings: KMS34 myeloma viability, CellTiter-Glo ATP luminescence, 48 h; series mostly up to 45.8 µM; viability, percent of control: at the top concentration; also: nearly all actives have a fitted effect of over 40% in size
Excerpt: PI: Beverly A. Mock Ph.D.
Laboratory of Cancer Biology and Genetics,
Center for Cancer Research, National Cancer Institute,
National Institute of Health, Bethesda, Maryland
Drug resistance and disease progression are common in multiple myeloma (MM) patients, underscoring the need for new therapeutic combinations. […] We hypothesized that effective combinations would reduce MYC expression and enhance p16 activity. […] These preclinical data identify potentially useful drug combinations for evaluation in drug-resistant MM and reveal potential mechanisms of combined drug sensitivity.
Described herein is the primary MIPE qHTS used to cherrypick compounds. Validated compounds were then further tested for potential synergistic activiy.
[1] Peat TJ, Gaikwad SM, Dubois W, Gyabaah-Kessie N, Zhang S, Gorjifard S, Phyo Z, Andres M, Hughitt VK, Simpson RM, Miller MA, Girvin AT, Taylor A, Williams D, D'Antonio N, Zhang Y, Rajagopalan A, Flietner E, Wilson K, Zhang X, Shinn P, Klumpp-Thomas C, McKnight C, Itkin Z, Chen L, Kazandijian D, Zhang J, Michalowski AM, Simmons JK, Keats J, Thomas CJ, Mock BA. Drug combinations identified by high-throughput screening promote cell cycle transition and upregulate Smad pathways in myeloma. Cancer Lett. 2023 Aug 1;568:216284. doi: 10.1016/j.canlet.2023.216284. Epub 2023 Jun 24. PMID: 37356470; PMCID: PMC10408729.
SEQUENCE No. (e.g., 1, 2, 3, etc.); […] (e.g., Cells, Incubation, Reagent, etc.); VALUE and DESCRIPTION.
1; Cells; 5 uL; white, solid bottom 1536-well Greiner assay plate.
2; Compounds; 23 nL; Kalypsis pin tool (Wako USA) equipped with a 1536-well pin head to transfer to the assay plates.
3; Incubation; 48 hours; 37C incubation.
4; Reagent;5uL; CellTiter Glo (Promega).
5; Detector; 425V; Luminescence; Viewlux PerkinElmer.
NOTES (numbers refer to Sequence numbers above)
1. The cell-based screening methods employed in this study were like those previously published. Briefly, the corresponding myeloma cell lines were screened in 1,536-well plates with 500 cells, 5-uL per well for inhibition of cell viability (assessed by measuring ATP levels with CellTiterGlo).
2. NCATS MIPE 4.0 library of approved and investigational drugs were added using the Kalypsis pin tool. Wells treated with DMSO only for 100% viability and media only for 0% viability were used as controls.
3. The assay plates were covered and incubated for 48 hours in a 37C, 5% CO2 incubator with controlled humidity.
4. After 48 hours, CellTilter-GloTM luminescent substrate mix (Promega) reagent was added to the assay plate and plates we incubated for 5 min at room temperature.
5. Signal was measured as median relative luminescence units on a ViewLux (PerkinElmer) multiplate reader.
[1] Heske CM, Davis MI, Baumgart JT, Wilson K, Gormally MV, Chen L, Zhang X, Ceribelli M, Duveau DY, Guha R, Ferrer M, Arnaldez FI, Ji J, Tran HL, Zhang Y, Mendoza A, Helman LJ, Thomas CJ. Matrix Screen Identifies Synergistic Combination of PARP Inhibitors and Nicotinamide Phosphoribosyltransferase (NAMPT) Inhibitors in Ewing Sarcoma. Clin Cancer Res. 2017 Dec 1;23(23):7301-7311. doi: 10.1158/1078-0432.CCR-17-1121. Epub 2017 Sep 12. PMID: 28899971; PMCID: PMC6636827.
Potency is read from the fitted curve at half-maximal effect.

Structure (SMILES) | Potency | viability, percent of control
Cc1c(CN2CCN(C(=O)C(C)C)CC2)sc2c(N3CCOCC3)nc(-c3cnc(N)nc3)nc12 | 0.0296 µM (active) | 
CC[C@@H](C)[C@H](NC(=O)[C@H](CC1CCCCC1)NC(=O)c1ccno1)C(=O)N1CCC2(CCc3ccccc32)CC1 | 7.43 µM (active) | 
Cc1cnc(NC(=O)C2=C(O)c3ccccc3S(=O)(=O)N2C)s1 |  | 117% (inactive)
CN1CCN(CCCN2c3ccccc3Sc3ccc(C(F)(F)F)cc32)CC1 |  | 112% (inactive)
S=C(NCc1ccc2c(c1)OCO2)N1CCN(c2ncnc3c2oc2ccccc23)CC1 |  | 64.9% [at 92.2 µM] (inactive)
O=C(O)CCc1ccc(NCc2cccc(Oc3ccccc3)c2)cc1 |  | 125% (inactive)
O=C(c1cc(Cc2n[nH]c(=O)c3ccccc23)ccc1F)N1CCN(C(=O)C2CC2)CC1 |  | 71.9% (inactive)
Fc1ccc(Cl)cc1-c1nc(Nc2ccncc2)c2nccnc2n1 | 1.32 µM (active) | 
Cc1n[nH]c(C)c1Cc1sc2c(c1C(=O)N1C[C@H](O)CO1)c(=O)n(C)c(=O)n2CC(C)C |  | 81.8% (inactive)
O=C(O)COCCN1CCN(C(c2ccccc2)c2ccc(Cl)cc2)CC1 (stereo not given) |  | 114% (inactive)
NC(=O)c1ccc(-c2nc(-c3ccc4c(c3)OCO4)c(-c3ccccn3)[nH]2)cc1 | 2.64 µM (active) | 
CN(C)c1ccc(Nc2nc(N)n(C(=O)c3c(F)cccc3F)n2)cc1 | 2.35 µM (active) | 
CCn1cc(C(=O)O)c(=O)c2cc(F)c(N3CCNC(C)C3)c(F)c21 (stereo not given) |  | 118% (inactive)
CCC(=O)N[C@H]1CC[C@H](C(=O)N(C)c2ccc(-c3nc4ccccc4o3)cc2)C1 |  | 89.3% (inactive)
COc1ccc2nc(S(=O)Cc3ncc(C)c(OC)c3C)[nH]c2c1 (stereo not given) |  | 108% (inactive)
COc1cc2nccc(Oc3ccc(NC(=O)NC4CC4)c(Cl)c3)c2cc1C(N)=O | 18.7 µM (active) | 
CCOc1ccc(Cc2cc([C@@H]3O[C@H](CO)[C@@H](O)[C@H](O)[C@@H]3O)ccc2Cl)cc1 |  | 99.8% (inactive)
COc1nc(-c2ccc3c(c2)OCO3)n(-c2ccc(NC(=O)CSc3ccccc3)cc2)n1 |  | 106% (inactive)
CC(C)(N)C(=O)N[C@H](COCc1ccccc1)C(=O)N1CCC2(CC1)CN(S(C)(=O)=O)c1ccccc12 | 14.8 µM (active) | 
CC(C)OC(=O)C1=CN(C(=O)c2ccc(F)c(F)c2)CC(C)(C)c2c1[nH]c1ccccc21 |  | 116% (inactive)

Structure (SMILES) | Potency | viability, percent of control
COc1ccc(CC2=NN3C([C@@H](CCc4ccccc4)[C@@H](C)O)=NC(C)C3C(=O)N2)cc1OC (stereo not given in full) |  | 128% (inactive)
CCc1ccc(CCOc2ccc(CC3SC(=O)NC3=O)cc2)nc1 (stereo not given) |  | 87.2% (inactive)
COc1cc2c(cc1OC)CN(CCc1ccc(NC(=O)c3cccc4c(=O)c5cccc(OC)c5[nH]c34)cc1)CC2 |  | 92.5% (inactive)
Oc1ccc(C2CNCCc3c2cc(O)c(O)c3Cl)cc1 (stereo not given) | 14.8 µM (active) | 
C#Cc1cccc(Nc2ncnc3cc(OCCOC)c(OCCOC)cc23)c1 | 11.8 µM (active) | 
Nc1ccc(S(=O)(=O)Nc2ccnn2-c2ccccc2)cc1 |  | 122% (inactive)
Cc1cc2c(C(C)C)c(O)c(O)c(C=O)c2c(O)c1-c1c(C)cc2c(C(C)C)c(O)c(O)c(C=O)c2c1O | 11.8 µM (active) | 
COCCNCCCn1c(C(=O)CF)c(-c2ccc(C)cc2)c2c(N)ncnc21 | 16.6 µM (active) | 
NC[C@H](O)c1ccc(O)c(O)c1 |  | 104% (inactive)
CC(=O)Oc1ccccc1C(=O)O |  | 101% (inactive)
COc1ccccc1-c1cccc(-c2c(O)c3cc(C#N)c(Cl)cc3[nH]c2=O)c1 |  | 89.8% [at 92.2 µM] (inactive)
COc1ccc(-c2c(-c3ccc(O)cc3O)n[nH]c2C)cc1 |  | 79.1% [at 92.2 µM] (inactive)
CCCS(=O)(=O)Nc1ccc(F)c(C(=O)c2c[nH]c3ncc(Cl)cc23)c1F |  | 72% (inactive)
Cc1cn[nH]c1 | 0.0662 µM (active) | 
CNC[C@H](O)c1cccc(O)c1 |  | 101% (inactive)
CCN(CC)CCCC(C)Nc1nc(C)cc(Nc2ccc3nc(C)cc(N)c3c2)n1 (stereo not given) |  | 71.1% (inactive)
O=C(C=Cc1ccc(/C=C/C(=O)Nc2ccc(C3=NCCN3)cc2)cc1)Nc1ccc(C2=NCCN2)cc1 |  | 91% (inactive)
NC(=O)c1ccc(I)c([N+](=O)[O-])c1 |  | 72.6% (inactive)
CS(=O)(=O)Oc1ccc2c(NC(N)=O)c(C(=O)c3ccc(Cl)cc3Cl)oc2c1 |  | 99% (inactive)
CO[C@@H]1[C@H](N(C)C(=O)c2ccccc2)C[C@H]2O[C@]1(C)n1c3ccccc3c3c4c(c5c6ccccc6n2c5c31)C(=O)NC4 | 1.32 µM (active) | 
